Where “and” joins values, the source holds several entries; their conditions need not be identical. Identical values can stand only once. Among all 5,500 compounds or so, about 2,000 (36%) were called active. Roughly 18% stayed inconclusive and do not appear here. No stated cut-off is given here; in the data, active means normalized growth mostly below about 0.91 (no sharp cut-off); inconclusive means no clear call, values can overlap the other calls; inactive means mostly above about 0.92. Some of the results follow.
Test: chemical genetic growth profiling, strain panel (AID 1159580);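 further: tested at 20 µM; growth read once vehicle control cultures reached saturation at 30 °C; 1 = growth at the plate median or of vehicle wells; lower values mean less growth of the strain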
Conditions: S. cerevisiae deletion strains, growth OD

Measured: normalized growth

NC(N)=NC(N)=Nc1ccccc1
inactive: locus YAL013W, strain DEP1, active compounds read low 1.01 and 0.984 | locus YAL021C, strain ccr4, active compounds read low 1 | locus YAL026C, strain drs2, active compounds read low 0.998 | locus YAL030W, strain snc1, active compounds read low 1.01 | locus YAL040C, strain CLN3, active compounds read low 1.08 | locus YBL061C, strain skt5, active compounds read low 1 | locus YBR009C, strain hhf1, active compounds read low 0.979 | locus YBR021W, strain FUR4, active compounds read low 1.02 | locus YBR023C, strain chs3, active compounds read low 1 | locus YBR171W, strain sec66, active compounds read low 1 | locus YBR229C, strain ROT2, active compounds read low 1.01 | locus YBR231C, strain swc5, active compounds read low 0.987 | locus YBR279W, strain paf1, active compounds read low 1 | locus YCL011C, strain gbp2, active compounds read low 1 | locus YCL016C, strain dcc1, active compounds read low 1 | locus YCL029C, strain bik1, active compounds read low 0.995 | locus YCL061C, strain MRC1 (second series), active compounds read low 1 | locus YCL061C, strain MRC1, active compounds read low 0.993 | locus YCL069W, strain vba3, active compounds read low 1 | locus YCR088W, strain abp1, active compounds read low 1.01 | locus YDL005C, strain med2, active compounds read low 0.998 | locus YDL035C, strain GPR1, active compounds read low 1.01 | locus YDL040C, strain nat1, active compounds read low 0.991 | locus YDL074C, strain BRE1, active compounds read low 1.02 | locus YDL101C, strain DUN1, active compounds read low 1.02 | locus YDL134C, strain PPH21, active compounds read low 1.01 | locus YDL185W, strain tfp1, active compounds read low 0.996 | locus YDL192W, strain arf1, active compounds read low 0.998 | locus YDR001C, strain nth1, active compounds read low 0.998 | locus YDR069C, strain doa4, active compounds read low 0.995 | locus YDR101C, strain arx1, active compounds read low 1.02 | locus YDR137W, strain rgp1, active compounds read low 0.981 | locus YDR150W, strain NUM1, active compounds read low 0.998 | locus YDR159W, strain sac3, active compounds read low 0.961 | locus YDR162C, strain NBP2, active compounds read low 1.01 | locus YDR195W, strain ref2 0.948 | locus YDR297W, strain sur2, active compounds read low 0.999 | locus YDR318W, strain mcm21, active compounds read low 0.992 | locus YDR334W, strain swr1, active compounds read low 1 | locus YDR335W, strain msn5, active compounds read low 1 | locus YDR363W, strain ESC2, active compounds read low 1.02 | locus YDR388W, active compounds read low 1 | locus YDR392W, strain spt3, active compounds read low 0.903 | locus YDR502C, strain sam2, active compounds read low 0.993 | locus YEL003W, strain gim4, active compounds read low 0.998 | locus YEL037C, strain rad23, active compounds read low 1.01 | locus YEL061C, strain CIN8 (second series), active compounds read low 0.996 | locus YEL061C, strain CIN8, active compounds read low 1.01 | locus YER002W, strain NOP16, active compounds read low 1.03 | locus YER015W, strain faa2, active compounds read low 0.998 | locus YER016W, strain bim1, active compounds read low 0.999 | locus YER110C, active compounds read low 0.986 | locus YER111C, strain swi4, active compounds read low 0.996 | locus YER155C, strain BEM2 (second series), active compounds read low 0.964 | locus YER155C, strain BEM2, active compounds read low 1 | locus YER167W, strain BCK2, active compounds read low 1.01 | locus YFR010W, strain ubp6, active compounds read low 1.01 | locus YGL078C, strain dbp3, active compounds read low 0.997 | locus YGL086W, strain mad1, active compounds read low 0.997 | locus YGL167C, strain pmr1, active compounds read low 0.993 | locus YGL173C, strain kem1, active compounds read low 0.991 | locus YGL227W, strain vid30, active compounds read low 0.997 | locus YGL240W, strain doc1, active compounds read low 0.964 | locus YGL248W, strain PDE1, active compounds read low 1.02 | locus YGL253W, strain hxk2, active compounds read low 1.01 | locus YGR078C, strain PAC10, active compounds read low 1.01 | locus YGR135W, strain pre9, active compounds read low 0.995 | locus YGR229C, strain SMI1, active compounds read low 0.985 | locus YGR252W, strain gcn5, active compounds read low 0.993 | locus YHR013C, strain ard1, active compounds read low 0.952 | locus YHR027C, strain rpn1, active compounds read low 1 | locus YHR030C, strain SLT2, active compounds read low 1.01 and 1 | locus YHR079C, strain IRE1 (second series), active compounds read low 0.988 | locus YHR079C, strain IRE1, active compounds read low 1 | locus YHR094C, strain hxt1, active compounds read low 0.987 | locus YHR129C, strain ARP1, active compounds read low 1.01 | locus YHR142W, strain chs7, active compounds read low 1.03 | locus YHR200W, strain rpn10, active compounds read low 0.997 | locus YIL066C, strain RNR3, active compounds read low 1.02 | locus YIL073C, strain SPO22, active compounds read low 0.989 | locus YIL125W, strain kgd1, active compounds read low 0.988 | locus YIR030C, strain dcg1, active compounds read low 0.996 | locus YJL092W, strain hpr5, active compounds read low 1 | locus YJL095W, strain BCK1 (second series), active compounds read low 1.01 | locus YJL095W, strain BCK1, active compounds read low 1.03 and 0.993 | locus YJL115W, strain asf1, active compounds read low 1 | locus YJL129C, strain trk1, active compounds read low 1.02 | locus YJL134W, strain LCB3, active compounds read low 1.01 | locus YJL154C, strain vps35, active compounds read low 1.01 | locus YJL164C, strain tpk1, active compounds read low 1 | locus YJL166W, strain qcr8, active compounds read low 0.992 | locus YJL168C, strain set2, active compounds read low 0.994 | locus YJL187C, strain SWE1 (second series), active compounds read low 1.02 | locus YJL187C, strain SWE1, active compounds read low 1 | locus YJR043C, strain POL32, active compounds read low 1.01

— PubChem BioAssay AID1159580 (chemical genetic matrix, 2015)
